The full ranking holds about 81,000 sequences; the median of “one-hybrid fitness for binding NBS DNA” is about -0.1, and the highest 2% start at about 0.36. This excerpt belongs to a sample that is enriched for the highest values. Some results are limits rather than exact numbers.

The record followed here is a collection of fitness landscapes (doi:10.1016/j.celrep.2020.107928).

B1: Caulobacter ParB omega fusion; a variant is named by its letters at X, in order, B8GW30 (parent)
chain: MESVVVGEPGMSEGRRGLGRGLSALLGEVDAAPAQAPGEQLGGSREAPIEILQRNPDQPRRTFREEDLEDLSNSIREKGVLQPILVRPSPDTAGEYQIVAGERAWRAAQRAGLKTVPIMVRELDDLAVLEIGIIENVQRADLNVLEEALSYKVLMEKFERTQENIAQTIGKSXSHVANXMRLLXLPDEVQSYLVSGELTAXHARAIAAAADPVALAKQIIEGGLSVRETEALARKAPNLSAGKSKGGRPPRVKDTDTQALESDLSSVLGLDVSIDHRGSTGTLTITYATLEQLDDLCNRLTRGI

The variants in this test derive from B1. As to the kind of experiment: one-hybrid fitness for binding NBS DNA (the Noc-binding site; scaled: cognate 1, non-cognate 0); higher = stronger binding. The note with it: with NBS DNA site. The procedure, abridged: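 Fitness here means the log change in variant-to-wild-type read ratio between plasmids sequenced before and after selection. That scale was set so cognate equals 1 and non-cognate equals 0. The selection was a bacterial one-hybrid screen of Caulobacter ParB libraries, four specificity codons randomised, in E. coli USO carrying a HIS3 reporter with the site 19 bp from the promoter, grown 48 hours at 37°C on M9-minus-histidine with 0.1 mM IPTG and 5 mM 3-AT.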
Turning to FFRR, the “one-hybrid fitness for binding NBS DNA” value was no more than 0.2.
In the case of NETT, the “one-hybrid fitness for binding NBS DNA” value is no more than 0.2.
Consider VCNR, for which the “one-hybrid fitness for binding NBS DNA” value is no more than 0.2.
As to VRRR, the “one-hybrid fitness for binding NBS DNA” value was 0.624.
For VRVR, the “one-hybrid fitness for binding NBS DNA” value is no more than 0.2.
For the variant VRKR, the “one-hybrid fitness for binding NBS DNA” value was 0.62.
As to VRDR, the “one-hybrid fitness for binding NBS DNA” value is no more than 0.2.
Take VRYR: the “one-hybrid fitness for binding NBS DNA” value is 0.239.
In the case of VRNR, the “one-hybrid fitness for binding NBS DNA” value is 0.368.
With VCKR, the “one-hybrid fitness for binding NBS DNA” value amounted to 0.228.
In the case of VCRR, the “one-hybrid fitness for binding NBS DNA” value worked out at 0.246.
As to TYNY, the “one-hybrid fitness for binding NBS DNA” value is no more than 0.2.
Turning to VWLM, the “one-hybrid fitness for binding NBS DNA” value was no more than 0.2.
Next, RPGK: no more than 0.2; RCHR: 0.586; RSHR: 0.476.
Take RFHR: the “one-hybrid fitness for binding NBS DNA” value was 0.305.
Next, RPHR: no more than 0.2; RSHD: no more than 0.2.
For the variant RSHN, the “one-hybrid fitness for binding NBS DNA” value was no more than 0.2.
Next, LSID: no more than 0.2; YTWT: no more than 0.2.
Next, SVNS: no more than 0.2; PHLC: no more than 0.2.
Regarding NPYT, the “one-hybrid fitness for binding NBS DNA” value was no more than 0.2.
Regarding QAQN, the “one-hybrid fitness for binding NBS DNA” value was no more than 0.2.
As to QTQD, the “one-hybrid fitness for binding NBS DNA” value was no more than 0.2.
Regarding QAQR, the “one-hybrid fitness for binding NBS DNA” value was determined as 0.506.
For the variant QIQR, the “one-hybrid fitness for binding NBS DNA” value is 0.39.
For QSQR, the “one-hybrid fitness for binding NBS DNA” value is 0.535.
For the variant QTQR, the “one-hybrid fitness for binding NBS DNA” value is 0.757.
With QTQH, the “one-hybrid fitness for binding NBS DNA” value worked out at 0.346.
As to QIQD, the “one-hybrid fitness for binding NBS DNA” value was no more than 0.2.
In the case of QAQP, the “one-hybrid fitness for binding NBS DNA” value is no more than 0.2.
On to QSQH, for which the “one-hybrid fitness for binding NBS DNA” value was 0.246.
Turning to QIQN, the “one-hybrid fitness for binding NBS DNA” value was no more than 0.2.
As for QSQN, the figure is no more than 0.2; as for SVRD, no more than 0.2; as for NSML, no more than 0.2.
For the variant LLKM, the “one-hybrid fitness for binding NBS DNA” value was no more than 0.2.
MPSK: the “one-hybrid fitness for binding NBS DNA” value was no more than 0.2.
Turning to KHMV, the “one-hybrid fitness for binding NBS DNA” value is no more than 0.2.
In the case of QDQR, the “one-hybrid fitness for binding NBS DNA” value is no more than 0.2.
Next, QHQD: no more than 0.2.
As for QKQR, the figure is 0.67; as for QHQR, 0.523.
As for QKQN, the figure is no more than 0.2.
As for QPQR, the “one-hybrid fitness for binding NBS DNA” value was no more than 0.2.
Turning to QKQG, the “one-hybrid fitness for binding NBS DNA” value is no more than 0.2.
QCQR: the “one-hybrid fitness for binding NBS DNA” value amounted to 0.612.
Take QGQR: the “one-hybrid fitness for binding NBS DNA” value was no more than 0.2.
With YKRT, the “one-hybrid fitness for binding NBS DNA” value was no more than 0.2.
On to SATK, for which the “one-hybrid fitness for binding NBS DNA” value was no more than 0.2.
For TSAP, the “one-hybrid fitness for binding NBS DNA” value was no more than 0.2.
Consider DITY, for which the “one-hybrid fitness for binding NBS DNA” value is no more than 0.2.
QYQP: the “one-hybrid fitness for binding NBS DNA” value is no more than 0.2.
As for QYQG, the figure is no more than 0.2.
Take QYQM: the “one-hybrid fitness for binding NBS DNA” value was no more than 0.2.
For QYQY, the “one-hybrid fitness for binding NBS DNA” value was no more than 0.2.
As for QYQS, the “one-hybrid fitness for binding NBS DNA” value was 0.373.
Consider QYQT, for which the “one-hybrid fitness for binding NBS DNA” value is 0.446.
QHTQ: the “one-hybrid fitness for binding NBS DNA” value is no more than 0.2.
Regarding IKPC, the “one-hybrid fitness for binding NBS DNA” value is no more than 0.2.
Consider QEEP, for which the “one-hybrid fitness for binding NBS DNA” value was no more than 0.2.
As to QTAE, the “one-hybrid fitness for binding NBS DNA” value was no more than 0.2.
With AHII, the “one-hybrid fitness for binding NBS DNA” value was no more than 0.2.
For QTLG, the “one-hybrid fitness for binding NBS DNA” value is no more than 0.2.
As to QMVC, the “one-hybrid fitness for binding NBS DNA” value was no more than 0.2.
Regarding QKKC, the “one-hybrid fitness for binding NBS DNA” value amounted to 0.385.
On to QKIC, for which the “one-hybrid fitness for binding NBS DNA” value is no more than 0.2.
On to QRVC, for which the “one-hybrid fitness for binding NBS DNA” value was found to be 0.314.
With QRIC, the “one-hybrid fitness for binding NBS DNA” value was 0.303.
Regarding QKVC, the “one-hybrid fitness for binding NBS DNA” value is no more than 0.2.
With QLKC, the “one-hybrid fitness for binding NBS DNA” value is 0.304.
Consider QMKC, for which the “one-hybrid fitness for binding NBS DNA” value amounted to 0.383.
Next, QSVC: no more than 0.2; QMNC: no more than 0.2.
Consider QSKC, for which the “one-hybrid fitness for binding NBS DNA” value is 0.367.
As to QRKC, the “one-hybrid fitness for binding NBS DNA” value is 0.507.
On to HLMG, for which the “one-hybrid fitness for binding NBS DNA” value was no more than 0.2.
As for TSYM, the “one-hybrid fitness for binding NBS DNA” value was no more than 0.2.
Next, HDED: no more than 0.2; PFKY: no more than 0.2; LLIF: no more than 0.2.
On to QCLE, for which the “one-hybrid fitness for binding NBS DNA” value was no more than 0.2.
As for HMAT, the “one-hybrid fitness for binding NBS DNA” value was no more than 0.2.
On to CQKM, for which the “one-hybrid fitness for binding NBS DNA” value is no more than 0.2.
For RIAG, the “one-hybrid fitness for binding NBS DNA” value is no more than 0.2.
Next, QPKC: no more than 0.2; QAKC: 0.349; QHYC: no more than 0.2.
Consider QTPC, for which the “one-hybrid fitness for binding NBS DNA” value was no more than 0.2.
For the variant QCKC, the “one-hybrid fitness for binding NBS DNA” value turned out to be 0.452.
In the case of QTVC, the “one-hybrid fitness for binding NBS DNA” value was no more than 0.2.
Regarding QHKC, the “one-hybrid fitness for binding NBS DNA” value came to 0.367.
Regarding QHVC, the “one-hybrid fitness for binding NBS DNA” value was no more than 0.2.
As for QTKC, the figure is 0.53; as for KAAT, no more than 0.2.
Regarding GLAF, the “one-hybrid fitness for binding NBS DNA” value is no more than 0.2.
Regarding PDTG, the “one-hybrid fitness for binding NBS DNA” value was no more than 0.2.
Take GSLV: the “one-hybrid fitness for binding NBS DNA” value was no more than 0.2.
As for QKWT, the figure is 0.454; as for QAWT, 0.297; as for QKWG, no more than 0.2.
QKYT: the “one-hybrid fitness for binding NBS DNA” value came out at 0.511.
Next, QKIT: 0.363; QKCT: 0.475.
Regarding QKHT, the “one-hybrid fitness for binding NBS DNA” value amounted to 0.549.
For QKCY, the “one-hybrid fitness for binding NBS DNA” value was no more than 0.2.
Turning to QKCC, the “one-hybrid fitness for binding NBS DNA” value is no more than 0.2.
QKHM: the “one-hybrid fitness for binding NBS DNA” value was no more than 0.2.
On to QKPT, for which the “one-hybrid fitness for binding NBS DNA” value came to 0.306.
As for QKHC, the figure is no more than 0.2; as for SRNN, no more than 0.2.
For GDKC, the “one-hybrid fitness for binding NBS DNA” value was no more than 0.2.
Consider RTGY, for which the “one-hybrid fitness for binding NBS DNA” value was no more than 0.2.
Turning to ARHT, the “one-hybrid fitness for binding NBS DNA” value was no more than 0.2.
Consider RTFI, for which the “one-hybrid fitness for binding NBS DNA” value was no more than 0.2.
Next, IIAL: no more than 0.2; HVSG: no more than 0.2.
For the variant PVMQ, the “one-hybrid fitness for binding NBS DNA” value was no more than 0.2.
Consider YSMW, for which the “one-hybrid fitness for binding NBS DNA” value is no more than 0.2.
For the variant LTAH, the “one-hybrid fitness for binding NBS DNA” value is no more than 0.2.
As for AHPT, the figure is no more than 0.2; as for DKRT, no more than 0.2; as for QKLY, no more than 0.2.
In the case of QKLT, the “one-hybrid fitness for binding NBS DNA” value is 0.464.
On to QKGG, for which the “one-hybrid fitness for binding NBS DNA” value was no more than 0.2.
As for QKSG, the figure is no more than 0.2.
NKRT: the “one-hybrid fitness for binding NBS DNA” value was no more than 0.2.
Regarding QKST, the “one-hybrid fitness for binding NBS DNA” value worked out at 0.526.
As for QKSM, the figure is no more than 0.2; as for QKGM, no more than 0.2.
Take QKRT: the “one-hybrid fitness for binding NBS DNA” value turned out to be 0.757.
With QKGT, the “one-hybrid fitness for binding NBS DNA” value came to 0.566.
As for TSRY, the “one-hybrid fitness for binding NBS DNA” value was no more than 0.2.
Regarding RQHL, the “one-hybrid fitness for binding NBS DNA” value was no more than 0.2.
Next, HCVL: no more than 0.2; SCSP: no more than 0.2; SVIR: no more than 0.2.
Consider DSRA, for which the “one-hybrid fitness for binding NBS DNA” value is no more than 0.2.
DIFG: the “one-hybrid fitness for binding NBS DNA” value was no more than 0.2.
For the variant WLHF, the “one-hybrid fitness for binding NBS DNA” value was no more than 0.2.
As for EQLL, the “one-hybrid fitness for binding NBS DNA” value is no more than 0.2.
As for LLDV, the figure is no more than 0.2.
Consider GYFR, for which the “one-hybrid fitness for binding NBS DNA” value is no more than 0.2.
As for QKDT, the figure is 0.401; as for QKNN, 0.203; as for QKNT, 0.639.
Next, QKND: no more than 0.2; GYDR: no more than 0.2; FATT: no more than 0.2.
For GEDG, the “one-hybrid fitness for binding NBS DNA” value was no more than 0.2.
In the case of RPGT, the “one-hybrid fitness for binding NBS DNA” value was no more than 0.2.
With RNGT, the “one-hybrid fitness for binding NBS DNA” value is no more than 0.2.
Consider RHGT, for which the “one-hybrid fitness for binding NBS DNA” value is 0.344.
In the case of RFGT, the “one-hybrid fitness for binding NBS DNA” value is no more than 0.2.
As for RAGG, the “one-hybrid fitness for binding NBS DNA” value was no more than 0.2.
